Screens as filed in PubChem BioAssay.
Fluor 339 460 – intrinsic fluorescence of library compounds, ex339/em460 – biochemical, MLSMR library, data from DPM-DC assay, artefact control, profiling panel. compound autofluorescence, ex339/em460 nm, NADH buffer; hits give high values; 1 = no-compound wells, NADH background. fluorescence fold increase at 10 µM. 5.5% of 65,000 active. AID 709;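 active = at 10 µM, mean starting fluorescence two-fold or more over control wells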;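 note: signal is the first read of a kinetic run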
NADH coupling – inhibitors of enzymes used to reach an NAD/NADH endpoint. IC50, µM (doses to about 10 µM), for the others: top-dose inhibition. AID 774. coupled PK/LDH NADH assays, four targets. 0.02% of 65,000 active;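 active = single-dose screening hits from any of four coupled enzyme assays that gave an IC50 when retested across doses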;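 note: the DPM-DC format reads NADH fluorescence rather than 340 nm absorbance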
Spn PMK inh – blocks S. pneumoniae phosphomevalonate kinase. purified PMK, PK/LDH-coupled NADH absorbance 340 nm. AID 539. inhibition, % at 10 µM. 0.49% of 65,000 active;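 active = top-ranked compounds by inhibition in the single 10 µM screen, taking a fixed number of the strongest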;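 note: 0% = full reaction with DMSO carrier and 100% = background rate without enzyme reaction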
MK inhibit – inhibitors of Streptococcus pneumoniae mevalonate kinase. purified MK, PK/LDH-coupled NADH absorbance 340 nm. inhibition, % at 10 µM. 0.48% of 65,000 active. AID 555;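 active = ranked among the strongest by inhibition in the single 10 µM screen, a fixed top-ranked set picked for dose follow-up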
Spn DPM-DC inh – inhibitors of Streptococcus pneumoniae diphosphomevalonate decarboxylase. purified DPM-DC, PK/LDH coupled NADH fluorescence. calls only at 10 µM. 0.49% of 65,000 active. AID 556;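 active = the 320 compounds with the highest percent inhibition in the single-dose primary screen, excluding strongly autofluorescent ones, cut at about 32% in these data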;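 note: kinetic rate of NADH fluorescence loss reporting ADP formed by the decarboxylase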
Abs 340nm – compound absorbs light at 340 nm | compound absorbance at 340 nm, fold over control | fold change at 10 µM | 65,000 tested, under 10 active | AID 708;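 active = at 10 µM dose, initial 340 nm absorbance at least 2 fold that of control wells; inactive = change under 2 fold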;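 note: initial absorbance extrapolated from kinetic A340 decline of NADH oxidation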
* marks the source's active call; other numbers are inactive results; i = inactive; · = no result given. Most compounds without a hit are left out; they make up all but 6.8% or so of the library.

SMILES	Fluor 339 460	NADH coupling	Spn PMK inh	MK inhibit	Spn DPM-DC inh	Abs 340nm
Brc1cnn(-c2nc(N3CCOCC3)nc(N3CCOCC3)n2)c1	1.1	3%	10	0	i	0.99
N=c1c(C(=O)NCC2CCCO2)cc2c(=O)n3ccccc3nc2n1Cc1cccnc1 (stereo not drawn)	3.7*	3%	5	0	·	0.98
COc1ccccc1NC(=O)CC1Nc2ccccc2NC1=O (stereo not drawn)	1.4	10%	6	11	i	1.1
Cc1cccn2c(=O)c3cc(C#N)c(=NC(=O)c4ccncc4)n(Cc4ccco4)c3nc12	2.7*	3%	13	11	·	1
COCCCn1c(SCC(=O)NCc2ccco2)nc2sc3c(c2c1=O)CCC3	1.1	22%	1	66*	i	1.1
COc1ccc(S(=O)(=O)N2CCN(C3CCCCCCC3)CC2)cc1	1	5%	29*	33	i	0.99
COc1cc(CN2CCN(c3cccc(C)c3C)CC2)cc(Br)c1O	1.1	11%	5	29	i	1.1
Cc1ccc(N2C(=O)C3ON(c4ccccc4)C(c4ccncc4)C3C2=O)c(C)c1 (stereo not drawn)	1.1	3%	2	7	i	0.98
CCC(C)(C)n1nnnc1C(c1cc2cc3c(cc2[nH]c1=O)OCO3)N1CCN(C)CC1 (stereo not drawn)	3.8*	11%	20	1	·	1.1
CC(=O)c1cccc(NC(=O)c2ccc(Br)o2)c1	1.1	2%	5	0	i	1.1
COc1ccc(N2CCN(c3oc(-c4ccco4)nc3C#N)CC2)cc1	1.1	10%	13	16	i	1
COC(=O)c1cnn2c3c(c(C)nc12)CCCC3	4.8*	14%	24	3	·	0.99
CCN(CC)C(=O)NC1CC2CCCC(C1)N2Cc1ccccc1 (stereo not drawn)	1.1	11%	27*	6	i	0.98
COc1ccc(-c2cc(-c3ccccc3)n3ncnc3n2)cc1	2.4*	2%	0	3	·	1.1
COn1c(C)c(C(C)=O)c2c3nonc3ccc21	3*	15%	14	11	i	1
CN(CC(=O)NCc1cccs1)S(=O)(=O)c1cccc2nsnc12	1.1	7%	16	4	i	1.1
CCn1cc(C(=O)NC2CCCCC2C)c(=O)c2ccc(C)nc21 (stereo not drawn)	1.3	9%	17	11	i	1.1
CCC(=O)Nc1c(C#N)c2nc3ccccc3nc2n1-c1ccccc1C	3.1*	5%	7	10	·	1
OCCCc1nc2n(n1)C(c1ccccc1)C=C(c1ccc(F)cc1)N2 (stereo not drawn)	2*	7%	7	1	i	1.1
Cc1ccc2c(c1)c1c(n2CC(O)Cn2c(C)nc3ccccc32)C(=O)CCC1 (stereo not drawn)	2*	16%	21	11	·	1.1
CCCn1c(N)c(C(=O)CN2CCN(S(=O)(=O)c3cccs3)CC2)c(=O)[nH]c1=O	1.1	4%	13	0	i	1
Cc1cc(-n2c(SCCC#N)nnc2-c2cccnc2)ccc1Cl	0.9	4%	9	1	i	1
COC(=O)CCCCCC(CCC(=O)OC)NC(C)=O (stereo not drawn)	1.1	0%	0	0	i	1.1
CC(C)CN1CN(S(=O)(=O)c2cccs2)c2nc3ccccc3nc21	1.4	5%	7	9	i	1.1
CCc1sc(C(=O)NC2CCN(C)CC2)cc1Br	1.1	3%	0	7	i	1
SMILES	Fluor 339 460	NADH coupling	Spn PMK inh	MK inhibit	Spn DPM-DC inh	Abs 340nm
COc1ccccc1CNc1ccc(N2CCOCC2)c(C(=O)O)c1	2.2*	8%	3	6	i	1
CCc1ccc(N(CC(=O)NC)S(C)(=O)=O)cc1	1.1	2%	3	3	i	1
CC(NC(=O)c1ccnc(C(C)(C)C)c1)c1ccccc1 (stereo not drawn)	1.1	4%	7	4	i	1
COc1ccc(Cl)cc1C(=O)NCC(C)C	1.1	6%	14	5	i	1
CCC(=O)N/C(N)=N/c1nc(C)c2cc(OC)ccc2n1	2.1*	1%	1	2	·	1
Cc1cc(Nc2ccc(F)c(Cl)c2)n2nc(C)nc2n1	1.1	7%	8	12	i	1.1
COc1ccc2[nH]cc(C3N4CC5(C)CN3CC(C)(C4)C5=O)c2c1 (stereo not drawn)	1.1	20%	13	48*	i	1
CCOc1cccc(-c2nc(C(N)=O)c3[nH]c(=O)n(-c4cccc(Cl)c4)c3n2)c1O	1	3%	5	4	i	1
O=c1[nH]c(=O)n(Cc2ccco2)c2c1C(C(F)(F)F)(C(F)(F)F)N=C(C1CCCCC1)N2	2.1*	5%	0	5	i	1.1
Cn1c(NCc2c[nH]c3ccccc23)nc2ccccc21	1.1	4%	11	2	i	0.98
CCOC(=O)Nc1cc2c(C)cc(=O)oc2cc1C	3.6*	15%	9	7	i	1
CCOc1ccc(NC(=O)CN2C(=O)C3CCCN3C2=O)cc1 (stereo not drawn)	1	2%	3	6	i	0.99
Cc1cccn2c(=O)c3cc(C#N)c(=N)n(Cc4cccnc4)c3nc12	1.2	9%	0	10	i	1
CCn1c2ccccc2c2nnc(SCC(=O)N3CC(C)OC(C)C3)nc21 (stereo not drawn)	1.1	8%	15	6	i	1.1
O=C(CC1SC(N2CCCCC2)=NC1=O)Nc1cccc(C(=O)O)c1 (stereo not drawn)	1	8%	23	2	i	0.98
COCCNc1oc(-c2ccc(F)cc2)nc1C#N	2.4*	3%	5	0	·	1.1
Nc1ccc2oc3ncccc3c(=O)c2c1	1.1	1%	2	0	i	1
Cc1nn(-c2ccccc2)c2sc(C(=O)OCn3nnc4ccccc4c3=O)cc12	1.1	1%	3	0	i	1
O=C(c1ccco1)c1cn[nH]c1-c1ccc(Cl)cc1O	1.1	6%	10	7	i	0.96
CCc1nc(NCC(C)C)c(C#N)c2c1COC(C)(C)C2	2.1*	4%	7	0	·	1
O=C(Nc1nnc(-c2cccs2)o1)c1cccc(C(F)(F)F)c1	1.1	3%	8	0	i	1.1
c1csc(Cn2c(-c3cccs3)nc3ccccc32)c1	2.8*	14%	3	13	i	1.1
CSc1nnc(-c2cc3ccccc3cc2O)n1C	2.3*	3%	0	5	·	1.1
Nc1c(C(=O)NCCN2CCOCC2)c2nc3ccccc3nc2n1CCc1ccccc1F	3.9*	10%	2	18	·	1
